Screening data deposited in PubChem BioAssay by National Center for Advancing Translational Sciences (NCATS).
Hits are enriched below; roughly 1.4% of the tested compounds scored in any of these assays.
ERK EGF block: inhibitors of EGF-stimulated ERK signaling pathway | HEK293-V1b, EGF-stimulated phospho-ERK AlphaScreen | Potency, µM (top dose mostly 11.5 µM), for the others: at the top dose activity change, negative = inhibition, actives largely listed as inhibitors | 130,000 tested, 0.41% active | AID 1454;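 further: plate controls were stimulated vehicle wells for no effect and unstimulated vehicle basal for full effect; nearly all actives have a fitted effect of over 55% in size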
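Stably V1b-transfected HEK293 cells; 30 min compound, then EGF 25 nM final for 5 min at 37C; 10 min lysis; phospho-ERK by AlphaScreen after 5 hr beads at room temperature.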
HTT aggregate: mutant huntingtin aggregation inhibition; PC12 HttQ103-GFP aggregates, Acumen cytometry, 40 h; Potency, µM (highest dose often 46.1 µM), without a hit: at the highest dose activity change, negative = inhibition, usual class: inhibitors; 220,000 tested, 1.1% active; further: on the % scale 0 is the no-effect control and ±100 the full control effect; nearly all actives have a fitted effect of over 60% in size
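Inducible Q103 Huntingtin exon 1–GFP PC12 line, 1500 cells/well in phenol red free DMEM with 5% equine and 5% calf serum. Tebufenozide 100 nM induced expression; compounds titrated; aggregates quantified by cytometry.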
HTT cytoprotect: protects HTT-Q103 PC12 cells, measured by ATP; PC12 HTT-Q103 induced, cytoprotection, ATP luminescence, 40 h; AID 1471; 230,000 tested, 0.14% active; Potency, µM (doses to about 56.4 µM), inactives show cytoprotection (ATP increase), actives largely listed as activators; further: % of control where 0% means no effect; nearly all actives have a fitted effect of over 45% in size
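Compounds added alongside 100 nM tebufenozide, which induces toxic Q103 huntingtin exon 1-GFP in stable PC12 cells; surviving cells quantified by luminescent ATP measurement. Medium: phenol red-free DMEM, 5% equine and 5% calf serum.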
* marks the source's active call; other numbers are inactive results; ? = inconclusive; . = no result given; [ ] = dose if it differs, or a comment. The call rests on the fitted dose curve; in most records, active means well fitted curve in the direction sought with a large enough effect; inconclusive means small, poorly fitted or top-dose-only effect, or another doubt; inactive means no such curve, though single readings can be large; an effect the other way counts as inactive or inconclusive. Potency means the concentration at half of the fitted maximal effect.

SMILES	ERK EGF block	HTT aggregate	HTT cytoprotect
COc1cc(NC(=S)N2CCN(c3ccccn3)CC2)cc(OC)c1OC	-3%	5%	-8%
C[C@H](O)[C@H](O)[C@@H](O)c1cnc2nc(N)[nH]c(=O)c2n1	.	.	-1%
C/C(=N\N=C(/N)SC1CC(=O)N(c2ccccc2)C1=O)c1cccs1 (configuration not stated)	.	1%	0%
CCCCn1c(CN(C)Cc2ccccc2)nc2c1c(=O)n(C)c(=O)n2C	.	20µM*	24%[10 µM]
C=C1OC(CO)(n2cnc3c(N)ncnc32)C(O)C1O (configuration not stated)	.	.	7%
COc1ccc(Cc2nnc(SCc3ccc([N+](=O)[O-])cc3)o2)cc1	-9%	7.1µM*	.
O=c1[nH]cnc2nn(-c3ccccc3)nc12	.	-5%	-28%
COc1ccc(CNc2ncncc2-c2cccc(C#N)c2)c(OC)c1	.	.	18%
CC(OC(=O)C1CC1)C(=O)Nc1ccc([N+](=O)[O-])cc1Cl (configuration not stated)	-3%	-5%	3.5µM*
COc1ccc(NC(=O)c2cnc(C)cn2)c2ncccc12	.	1.8µM*	-53%[10 µM]
NC(=O)c1sc2nc3c(c(-c4ccco4)c2c1N)CCC3	.	4.5µM*	?
COC(=O)C1(C(=O)OC)C/C=C\C/C=C\c2ccccc2C1C[N+](=O)[O-] (configuration not stated)	-15%	.	-3%
COc1ccc(CCNC[C@H](O)c2ccc(O)cc2)cc1OC	.	.	0%[1.9 µM]
Cc1[nH]n(-c2ccccc2)c(=O)c1/C=N/O	.	?	-32%
CCN(CC)c1ccc(N=Cc2c(C)[nH]c3ccccc23)cc1	?	11µM*	.
c1ccc(Nc2ncncc2-c2ccoc2)cc1	.	.	-9%
S=C(NCCC(c1ccccc1)c1ccccc1)Nc1ccc(Cl)cc1	.	?	-70%
Cc1noc(C)c1-c1nc(N(C)C)c2ccccc2n1	.	.	-6%
O=C(/C=C/c1cccnc1)/C=C/c1cccnc1	10µM*	11%[9.22 µM]	-8%[10 µM]
Cn1c(=O)c(-c2cc(F)cc(F)c2)nc2cnc(Nc3ccccc3)nc21	.	.	-27%
CCSc1nnc(NC(=O)CSc2nc3c(c(=O)n2CC)SC(C)C3)s1 (configuration not stated)	.	13µM*	-24%
COC(=O)c1c[nH]n2c(=O)c(Cc3ccc(F)cc3Cl)c(C)nc12	.	18µM*	-10%[0.074 µM]
CC1=C(C(=O)O)N2C(=O)C(NC(=O)C(N)c3ccccc3)C2SC1 (configuration not stated)	22%	.	?
Cc1cc(=O)[nH]c(N=N/C(=N/Nc2ccc(O)cc2)c2ccccc2)n1	.	1.6µM*	-90%[10 µM]
CCOC(=O)/C(C#N)=C/c1ccc(OC(=O)c2ccco2)c(OCC)c1	.	8.9µM*	18%[10 µM]
SMILES	ERK EGF block	HTT aggregate	HTT cytoprotect
CS(=O)(=O)N1CCC[C@@]2(CCN(C(=O)Nc3cccc(C#N)c3)C2)C1	0%	.	0%
CN1[C@@H](c2ccccc2)CC(=NO)C[C@H]1c1ccccc1	.	.	-2%[10 µM]
CC(C)[C@@H](CC(=O)N[C@@H]1CCNC[C@H]1C(=O)N[C@H](CC(=O)N[C@@H](CCC(=O)O)CC(=O)O)Cc1c[nH]c2ccccc12)NC(=O)C[C@H](CO)NC(=O)[C@@H]1CNCC[C@H]1N	-6%	.	?
C[C@]12C=CC(=O)C=C1CCC1C2C(=O)C[C@]2(C)C1CC[C@]2(O)C(=O)CO (some centres not stated)	25%	.	-8%
O=C(CN1C(=O)c2cccc3cccc1c23)NCc1ccc2c(c1)OCO2	.	-13%	-11%[0.074 µM]
CCNc1ncc2nc(-c3ccccc3)c(=O)n(C[C@H]3CCCO3)c2n1	.	.	1%
CC1(C)CC(=O)C2=C(C1)N(Cc1ccco1)C(=O)C2(NC(=O)c1ccc(Cl)cc1Cl)C(F)(F)F (configuration not stated)	.	-14%	-7%
O=C(O)c1cc2c(ccc3ccccc32)o1	.	18µM*	-36%
Fc1ccccc1-c1csc(=Nc2cccnc2)n1CC1CCCO1 (configuration not stated)	18%	3%	9%[10 µM]
O=C(O)[C@@H]1CCCN1Cc1c[nH]c2ccccc12	.	.	-3%[10 µM]
CN1C(=CC=C2C=C(I)C(=O)C(I)=C2)C(C)(C)c2ccccc21	13µM*	-6%[9.22 µM]	-10%[10 µM]
COc1ccc(-c2nn(-c3ccccc3)cc2C(=O)Nc2nccs2)cc1	.	18µM*	-40%
CCCn1nnc(NC(=O)c2ccc(Cl)cc2Cl)n1	.	-7%	-53%[10 µM]
CO/N=C(/C(=O)N[C@@H]1C(=O)N2C(C(=O)O)=C(CSc3cnns3)CS[C@H]12)c1csc(N)n1	.	-9%	-3%
CC(C)Cn1[nH]c2c3c(ccc2c1=O)C(=O)c1ccccc1C3=O	.	22µM*	-70%
Cc1ccccc1NC(=S)NCCO	-6%	3%	-28%
CON	12%	.	.
COc1ccc(O[C@H]2C=C[C@@H](c3ccccc3)O[C@H]2COC(=O)CC/C(C)=N/O[C@@H]2O[C@H](COC(C)=O)[C@H](OC(C)=O)[C@H](OC(C)=O)[C@H]2OC(C)=O)cc1	.	.	-2%[10 µM]
Oc1c(Cl)cc(Cl)cc1Sc1cc(Cl)cc(Cl)c1O	?	10µM*	-53%
Cc1cccc(N=C2NC(=O)/C(=C3/C(=O)N(C)c4ccccc43)S2)c1C	.	10%	20%
Cc1ccc(-n2c(C)cc(C(=O)COC(=O)C3=NNC(=O)CC3)c2C)cc1	.	-29%	-8%
CC(NC(=O)OC(C)(C)C)C(=O)Oc1cc2oc(=O)cc(-c3ccccc3)c2cc1Cl (configuration not stated)	.	6.3µM*	-27%[10 µM]
COc1ccc2nc(N=NC3=C(O)CC(C)(C)CC3=O)sc2c1	1%	-27%	-105%
C[C@]12CCC(=O)C=C1[C@@H]1C[C@H]1[C@H]1[C@@H]3[C@@H]4C[C@H]4[C@@]4(CCC(=O)O4)[C@@]3(C)CC[C@@H]12	.	-5%	?
C[C@@H]1O[C@@H](OC[C@@H]2O[C@@H](Oc3c(-c4ccc(O)c(O)c4)oc4cc(O)cc(O)c4c3=O)[C@H](O)[C@H](O)[C@@H]2O)[C@H](O)[C@H](O)[C@@H]1O	.	.	0%
SMILES	ERK EGF block	HTT aggregate	HTT cytoprotect
Cc1cccc2[nH]c3c(N4CCN(C(=O)c5ccco5)CC4)ncnc3c12	.	-30%	-42%
COc1ccc(S(=O)(=O)Cc2ccc(C(=O)N3CCN(c4ccc(Cl)cc4)CC3)o2)cc1	.	?	-4%
COc1ccc2sc(C)[n+](C)c2c1	-2%[57.5 µM]	-21%	11µM*
CCOc1cc(CNc2ccccc2)cc(Br)c1OCC(=O)NC(C)(C)C	.	35µM*	-33%
Cc1sc2ncnc(N3CCCCC3)c2c1C	.	-32%	10%
CCCCCCCCCCCCCCC(C(=O)O)C(O)(CC(=O)OC)C(=O)O (configuration not stated)	23%	.	.
O=C1c2ccc3c4c(ccc(c24)C(=O)N1CCCCO)C(=O)N(CCCCO)C3=O	-2%	5µM*	-233%
O=c1cc(-c2ccc(O)c(O)c2)oc2cc(O)cc(O)c12	-5%	-32%[9.22 µM]	?
Clc1ccccc1-c1nc(NC2CCNCC2)c2ccccc2n1	.	.	-56%
CSCCC=O	.	.	0%
COc1cc2ncnc(NCc3ccccc3C)c2cc1OC	.	?	-21%[10 µM]
Nc1nc(Cl)nc2c1ncn2[C@@H]1O[C@@H](CO)[C@@H](O)[C@H]1O	.	.	-40%[1.9 µM]
CC(O)C#C[Si](C)(C)c1ccccc1 (configuration not stated)	-4%	.	1%
